In PubChem BioAssay (NCI):
About 83,000 compounds went through this panel and 20% of them were active in at least one assay; those are over-represented in the sample as a whole.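 Percent growth is the endpoint: 0 to 100 indicates growth inhibition (40 means 60% inhibition), 0 means no net growth, and negative values indicate cell death.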

Tests used:
Assay in all cases: NCI-60 one-dose screen, 48 h (100 = growth as untreated, 0 = no growth, -100 = all killed); active means growth percent below 10; inactive means the rest
HCT-15 colon = details: 10 µM unless noted
HT29 colon = details: 10 µM unless noted
SNB-75 CNS = details: 10 µM unless noted
SNB-19 CNS = details: 10 µM unless noted
U251 CNS = details: 10 µM unless noted
PC-3 prostate = details: 10 µM unless noted
SK-MEL-5 melanoma = details: 10 µM unless noted
UACC-62 melanoma = details: 10 µM unless noted
LOX IMVI melanoma = details: 10 µM
SK-MEL-28 melanoma = details: 10 µM unless noted
SK-MEL-2 melanoma = details: 10 µM unless noted
SN12C renal = details: 10 µM unless noted
UO-31 renal = details: 10 µM unless noted
TK-10 renal = details: 10 µM unless noted
ACHN renal = details: 10 µM unless noted
CAKI-1 renal = details: 10 µM unless noted
A498 renal = details: 10 µM unless noted
CCRF-CEM leukemia = details: 10 µM unless noted
MOLT-4 leukemia = details: 10 µM unless noted

Measured: growth

CC(=O)NC(O)C(Cl)Cl (centres undefined)
inactive: HCT-15 colon 102% | HT29 colon 105% | SNB-75 CNS 103% | SNB-19 CNS 106% | U251 CNS 91.4% | PC-3 prostate 96.4% | SK-MEL-5 melanoma 102% | UACC-62 melanoma 106% | LOX IMVI melanoma 87.8% | SK-MEL-28 melanoma 103% | SK-MEL-2 melanoma 100% | SN12C renal 110% | UO-31 renal 92.8% | TK-10 renal 97.3% | ACHN renal 105% | CAKI-1 renal 92.3% | A498 renal 94.3% | CCRF-CEM leukemia 99.4% | MOLT-4 leukemia 104%

COC(=O)c1cccc([N+](=O)[O-])c1
inactive: HCT-15 colon 105% | HT29 colon 101% | SNB-75 CNS 120% | SNB-19 CNS 98.6% | U251 CNS 97.4% | PC-3 prostate 97.4% | SK-MEL-5 melanoma 98.9% | UACC-62 melanoma 98.7% | LOX IMVI melanoma 100% | SK-MEL-28 melanoma 102% | SK-MEL-2 melanoma 94.1% | SN12C renal 95.2% | UO-31 renal 98.2% | TK-10 renal 101% | ACHN renal 109% | CAKI-1 renal 108% | A498 renal 92.9% | CCRF-CEM leukemia 104% | MOLT-4 leukemia 105%

C/C(=N\N=C(/C)c1cccc([N+](=O)[O-])c1)c1cccc([N+](=O)[O-])c1
inactive: HCT-15 colon 100% | HT29 colon 87.9% | SNB-75 CNS 83.8% | SNB-19 CNS 80.7% | U251 CNS 91.1% | PC-3 prostate 86.7% | SK-MEL-5 melanoma 94.3% | UACC-62 melanoma 93.2% | LOX IMVI melanoma 91.6% | SK-MEL-28 melanoma 101% | SK-MEL-2 melanoma 90.8% | SN12C renal 81.7% | UO-31 renal 92.8% | TK-10 renal 90.8% | ACHN renal 99.4% | CAKI-1 renal 99.5% | A498 renal 97.9% | CCRF-CEM leukemia 96.5% | MOLT-4 leukemia 102%

OC(CBr)CCBr (centres undefined)
inactive: HCT-15 colon 97.8% | HT29 colon 105% | SNB-75 CNS 73.9% | SNB-19 CNS 97% | U251 CNS 93.3% | PC-3 prostate 87.5% | SK-MEL-5 melanoma 101% | UACC-62 melanoma 95.1% | LOX IMVI melanoma 96.1% | SK-MEL-28 melanoma 107% | SK-MEL-2 melanoma 124% | SN12C renal 96.8% | UO-31 renal 103% | TK-10 renal 131% | ACHN renal 100% | CAKI-1 renal 92.4% | A498 renal 97.5% | CCRF-CEM leukemia 88.2% | MOLT-4 leukemia 104%

CC(=O)c1cccc(NS(=O)(=O)c2ccc(C)cc2)c1
inactive: HCT-15 colon 43.2% | HT29 colon 30.2% | SNB-75 CNS 61.9% | SNB-19 CNS 90% | U251 CNS 61.2% | PC-3 prostate 78.9% | SK-MEL-5 melanoma 60.2% | UACC-62 melanoma 84.4% | LOX IMVI melanoma 66.5% | SK-MEL-28 melanoma 78.5% | SK-MEL-2 melanoma 77.9% | SN12C renal 89.1% | UO-31 renal 77% | TK-10 renal 90.3% | ACHN renal 106% | CAKI-1 renal 81.6% | CCRF-CEM leukemia 84% | MOLT-4 leukemia 73.9%

O=[N+]([O-])c1c(Cl)ncnc1Cl
inactive: HCT-15 colon 100% | HT29 colon 107% | SNB-75 CNS 87.7% | SNB-19 CNS 106% | U251 CNS 95.9% | PC-3 prostate 90.3% | SK-MEL-5 melanoma 111% | UACC-62 melanoma 110% | LOX IMVI melanoma 107% | SK-MEL-28 melanoma 105% | SK-MEL-2 melanoma 110% | SN12C renal 111% | UO-31 renal 101% | TK-10 renal 107% | ACHN renal 94.8% | A498 renal 90% | CCRF-CEM leukemia 99.1% | MOLT-4 leukemia 112%

CCOC(=O)CNC
inactive: HCT-15 colon 99.1% | HT29 colon 117% | SNB-75 CNS 83.4% | SNB-19 CNS 100% | U251 CNS 89.4% | PC-3 prostate 93.9% | SK-MEL-5 melanoma 101% | UACC-62 melanoma 94.8% | LOX IMVI melanoma 95.6% | SK-MEL-28 melanoma 105% | SK-MEL-2 melanoma 117% | SN12C renal 96.4% | UO-31 renal 107% | TK-10 renal 126% | ACHN renal 91.1% | CAKI-1 renal 94.6% | A498 renal 83.1% | CCRF-CEM leukemia 92.3% | MOLT-4 leukemia 103%

COC1CC(OC(=O)c2ccc([N+](=O)[O-])cc2)C(COC(=O)c2ccc([N+](=O)[O-])cc2)O1 (centres undefined)
inactive: HCT-15 colon 100% | HT29 colon 121% | SNB-75 CNS 87.3% | SNB-19 CNS 101% | U251 CNS 97.2% | PC-3 prostate 89.8% | SK-MEL-5 melanoma 95.7% | UACC-62 melanoma 98.1% | LOX IMVI melanoma 103% | SK-MEL-28 melanoma 101% | SK-MEL-2 melanoma 127% | SN12C renal 98.9% | UO-31 renal 95.6% | TK-10 renal 124% | ACHN renal 112% | CAKI-1 renal 94% | A498 renal 83.5% | CCRF-CEM leukemia 98.1% | MOLT-4 leukemia 103%

CC(C)C(C)(C)C(=O)C(C)(C)C(C)(C)C
inactive: HCT-15 colon 96.9% | HT29 colon 98.1% | SNB-75 CNS 109% | SNB-19 CNS 102% | U251 CNS 92.9% | PC-3 prostate 98.8% | SK-MEL-5 melanoma 101% | UACC-62 melanoma 102% | LOX IMVI melanoma 93.3% | SK-MEL-28 melanoma 104% | SK-MEL-2 melanoma 99.9% | SN12C renal 98.2% | UO-31 renal 95.5% | TK-10 renal 96.2% | ACHN renal 99.3% | CAKI-1 renal 104% | A498 renal 83.9% | CCRF-CEM leukemia 107% | MOLT-4 leukemia 110%
